From PubChem BioAssay
Sampled rows, rich in hits. Any-hit rate of the full collection: about 3.2%.
Tau fluor counter: counter-screen for tau fibril formation inhibitors; tau K18 P301L Alexa594 fluorescence, heparin fibrillization; Potency, µM (titrated, usually from 57.7 µM), for the others: at the top dose activity change, negative = decrease; 0.93% of 280,000 active; further: potency means the concentration at half of the fitted maximal effect; on the % scale 0 is the no-effect control and ±100 the full control effect; nearly all actives have a fitted effect of over 55% in size
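Human tau K18 P301L (15 uM unlabeled, 0.24 uM Alexa 594-labeled) in 100 mM sodium acetate pH 7 with 20 uM heparin, 6 hr at 37 C. ThT 30 uM added, 1 hr ambient; Alexa 594 FP and total fluorescence read at 555/632 nm.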
LMNA splice mod: modulators of lamin A splicing; HeLa LMNA splicing GFP/RFP minigene ratio, 48 h; Potency, µM (highest dose often 46.1 µM), for inactives: top-dose ratio change, negative = inhibition, most hits filed as inhibitors; 0.01% of 200,000 active; active means well fitted inhibition curve with a large enough effect in the signal ratio, with a control signal flat, not every such curve was filed as active; inconclusive means small, poorly fitted or top-dose-only effect, or effect the other way, or a change in a side signal; the % refers to the signal ratio; further: potency means the concentration at half of the fitted maximal effect; on the % scale 0 is the no-effect control and ±100 the full control effect
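S3 HeLa cells stably expressing lamin A-EGFP splicing minigene plus DsRed2, 600 cells/well, 48 h compound exposure at 37C. Laser-scanning cytometry; analysed as GFP (500-530 nm)/RFP (575-640 nm) total intensity ratio; 0.5% DMSO vehicle.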
Tau fibril ThT: blocks human tau fibril formation measured by thioflavin T | 2.1% of 270,000 active | Potency, µM (series often up to 57.4 µM), for the others: top-dose activity, negative = inhibition, actives largely listed as inhibitors | AID 1460 | recombinant tau K18 P301L (four-repeat tau fragment), heparin-induced fibrillization, ThT fluorescence; further: potency means the concentration at half of the fitted maximal effect; on the % scale 0 is the no-effect control and ±100 the full control effect; nearly all actives have a fitted effect of over 55% in size
Target sequence (P10636 561-689 P618L limits assumed): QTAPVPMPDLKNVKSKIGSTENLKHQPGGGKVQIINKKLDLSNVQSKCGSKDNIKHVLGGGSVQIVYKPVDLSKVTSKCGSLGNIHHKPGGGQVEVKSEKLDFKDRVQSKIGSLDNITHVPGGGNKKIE
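K18 P301L tau (15 uM + 0.24 uM Alexa 594-tagged), heparin 20 uM, NaOAc pH 7, 6 h 37 C; ThT 30 uM, 1 h RT, ex 450/em 510 nm.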
CBFb RUNX1 block: CBF-beta/RUNX1 interaction disruption | Q01196+Q13951 | AlphaScreen CBFb-His/RUNX1-biotin binding, biochemical | Potency, µM (top dose mostly 59.8 µM), without a hit: top-dose activity, negative = inhibition, actives largely listed as inhibitors | 230,000 tested, under 10 active | AID 1477; further: % of control where 0% means no effect
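Read-out: AlphaScreen. Format: His-CBF-beta with biotinylated RUNX1 (30 nM each) preincubated 20 min, compound 15 min, Ni-chelate plus streptavidin beads 90 min; room temperature throughout.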
Tau FP inhib: inhibitors of human tau fibril formation; Potency, µM (titrated, usually from 57.7 µM), for inactives: at the highest dose activity, negative = inhibition, hits mostly inhibitors; K18 P301L tau heparin fibrillization, Alexa594 FP, 6 h; AID 1468; 0.39% of 280,000 active; P10636; further: potency means the concentration at half of the fitted maximal effect; on the % scale 0 is the no-effect control and ±100 the full control effect; nearly all actives have a fitted effect of over 55% in size
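Read-out: fluorescence polarization of Alexa 594-labeled tau (0.24 uM), 555 nm excitation, 632 nm emission. Mixtures held 15 uM unlabeled K18 P301L, compound and 20 uM heparin, pH 7 acetate buffer, incubated 6 hr at 37 C.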
JMJD2E inh: blocks human JMJD2E demethylase activity. Potency, µM (highest dose often 57.1 µM), for the others: top-dose activity change, negative = inhibition, actives largely listed as inhibitors. B2RXH2. JMJD2E catalytic domain, FDH-coupled NADH fluorescence (FDH is formaldehyde dehydrogenase). 1.6% of 230,000 active; active means well fitted inhibition curve with a large enough effect, not every such curve was filed as active; inconclusive means small, poorly fitted or top-dose-only effect, or another doubt; inactive means no such curve, though single readings can be large or run the other way;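 further: potency means the concentration at half of the fitted maximal effect; 0% = wells with enzyme and -100% = buffer wells without enzyme; nearly all actives have a fitted effect of over 50% in size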
Target sequence (B2RXH2 1-337 limits assumed): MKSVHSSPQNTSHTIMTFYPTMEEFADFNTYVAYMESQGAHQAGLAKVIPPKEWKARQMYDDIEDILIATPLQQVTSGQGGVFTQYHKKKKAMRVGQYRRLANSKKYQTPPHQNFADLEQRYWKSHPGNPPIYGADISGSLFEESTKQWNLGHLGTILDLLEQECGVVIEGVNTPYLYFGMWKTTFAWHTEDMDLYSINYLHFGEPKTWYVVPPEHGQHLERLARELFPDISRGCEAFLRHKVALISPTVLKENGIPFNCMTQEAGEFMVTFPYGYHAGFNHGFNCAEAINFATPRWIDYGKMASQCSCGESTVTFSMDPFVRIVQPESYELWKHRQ
* hit, by the source's call; ? = inconclusive; . = not tested or not shown; ! = not active in a repeat; [ ] = another dose, or the depositor's remark. Unless noted, the call rests on the fitted dose curve; in most records, active means well fitted curve in the direction sought with a large enough effect; inconclusive means small, poorly fitted or top-dose-only effect, or another doubt; inactive means no such curve, though single readings can be large; an effect the other way counts as inactive or inconclusive.

SMILES	Tau fluor counter	LMNA splice mod	Tau fibril ThT	CBFb RUNX1 block	Tau FP inhib	JMJD2E inh
CN(C)c1nc(-c2ccc([N+](=O)[O-])cc2)cs1	?	-16.0%	12.6µM*	-0.9%	9.6%	6.9%
Cc1ccccc1OCC(=O)Nc1ccc2nc(SCC(=O)N3CCc4ccccc43)sc2c1	-2.2%	14.1%[46 µM]	-15.1%	.	-0.8%	.
Nc1ccccc1NC1CCCCC1	?	?	22.4µM*	-29.8%	-6.8%	14.1µM*
CCOc1ncccc1C(=O)Nc1ccc(F)cc1	6.6%	.	4.5%	7.5%	3.6%	-8.7%
CC(=O)N1N=C(c2cccc([N+](=O)[O-])c2)OC1c1ccc(Br)cc1 (centres undefined)	-12.1%	.	2.2%	5.4%	2.6%	-2.3%
Cc1ccccc1Nc1c(-c2ccccc2O)nc2sccn12	12.6µM*[quencher]	.	-12.5%	.	?	.
NCCCC[C@H](NC(=O)[C@H](CCCN=C(N)N)NC(=O)[C@H](CO)NC(=O)[C@H](CCCN=C(N)N)NC(=O)[C@@H](N)Cc1ccc(O)cc1)C(=O)N[C@@H](Cc1ccc(O)cc1)C(=O)N[C@@H](CO)C(=O)N[C@@H](CO)C(=O)N[C@@H](Cc1c[nH]c2ccccc12)C(=O)N[C@@H](Cc1ccc(O)cc1)C(=O)O	.	.	.	-20.0%	.	.
COc1cc2c(cc1NC(=S)NC(=O)c1c(OC)cccc1OC)oc1ccccc12	-21.9%	?	-1.3%	0.9%	28.2µM*	-22.4%
Cc1[nH]c2c(ccc3ccccc32)c1C1C(CCN)C1(C)C (centres undefined)	15.8µM*[quencher]	0.9%	?	-8.5%	?	?
CC(C)C[C@H](NC(=O)c1nc[nH]c1C(=O)NCc1ccccc1)C(=O)OCc1ccccc1	?	.	-7.2%	9.1%	?	-3.3%
O=C(COc1ccc(Cl)cc1)Nc1sc2c(c1C(=O)Nc1cccc(Cl)c1)CCCC2	-8.0%	.	12.6µM*	.	?	.
O=C(Cn1nnc(-c2ccc(Cl)cc2)n1)NCc1ccc(F)cc1	1.4%	.	5.1%	.	4.8%	.
Cc1ccc(OCCSc2nc(-c3ccccc3C)nc3cc(=O)[nH]n23)cc1Cl	-13.8%	.	?	.	-17.0%	.
COc1ccc(NC(=O)c2ccc(NCC3CCCO3)c([N+](=O)[O-])c2)cc1 (centres undefined)	-21.6%	.	12.6µM*	1.1%	5.8%	-2.0%
O=C(CNc1ccc2ccccc2c1)N/N=C/C=C/c1cccc([N+](=O)[O-])c1	7.08µM*[quencher]	0.9%	?	1.0%	7.0%	-0.9%
O=C(N=Nc1c(O)[nH]c2ccccc12)c1cccs1	-26.4%	.	10µM*	-6.1%	-14.2%	-0.3%
Cc1cccc(N2C(=O)CS(=O)(=O)C23C(=O)N(C)c2ccccc23)c1 (centres undefined)	-12.9%	?	-8.9%	.	-7.0%	.
O=C(Nc1ccc(Br)cc1F)N1CCC(CN2CCCC2)CC1	-4.6%	22.7%[46 µM]	-4.7%	.	-8.2%	.
CO/N=C(/C(=O)NC1C(=O)N2C(C(=O)O)=C(COC(N)=O)CSC12)c1ccco1 (centres undefined)	-15.1%	.	?	-2.6%	-15.5%	-23.7%
N[C@H](C(=O)O)c1cc(O)cc(O)c1	?	-18.4%	?	9.1%	?	15.8µM*!
CCOC(=O)Cc1ccc(NC(=O)Nc2cccc(OCc3cc(=O)n4cc(C)ccc4n3)c2)cc1	-8.3%	0.0%[46 µM]	10.7%	.	?	.
Cc1cc(C)c(S(=O)(=O)/N=C2/C=C(SCC(=O)O)C(=O)c3ccccc32)cc1C	?	.	7.08µM*	?	10µM*	?
O=C1/C(=C\c2ccco2)SC(=S)N1c1ccc(O)cc1	?	?	17.8µM*	?	-8.9%	?
O=c1oc2c(O)c(O)cc3c(=O)oc4c(O)c(O)cc1c4c23	?	?	14.1µM*	.	?	2.51µM*
Cc1[nH][nH]c(=O)c1N=Nc1ccccc1C#N	-19.5%	.	?	-6.5%	6.2%	-1.6%
